# Out of some 5,500 compounds screened, about 2,000 (36%) were called active. Not shown: some 18% with an inconclusive outcome. This is one part of the list. A number with no mark means an inactive call. Rule as the data show it: active = normalized growth mostly below about 0.91 (no sharp cut-off); inconclusive = no clear call, values can overlap the other calls; inactive = mostly above about 0.92.
# Experiment: chemical genetic growth profiling, strain panel (AID 1159580);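 also: tested at 20 µM; growth read once vehicle control cultures reached saturation at 30 °C; 1 = growth at the plate median or of vehicle wells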
# Settings: S. cerevisiae deletion strains, growth OD
compound,measurement,setting,value
CC1=CC2C(CC1=O)C(C)=CCC2C(C)C (stereo unspecified),normalized growth,"locus YJR066W, strain TOR1, stronger effect = lower value",0.949
same,normalized growth,"locus YKL009W, strain mrt4, stronger effect = lower value",0.945
same,normalized growth,"locus YKL068W, stronger effect = lower value",0.978
same,normalized growth,"locus YKL085W, strain MDH1 (second series), stronger effect = lower value",0.932
same,normalized growth,"locus YKL085W, strain MDH1, stronger effect = lower value",0.932
same,normalized growth,"locus YKL160W, strain elf1, stronger effect = lower value",0.992
same,normalized growth,"locus YKR001C, strain vps1, stronger effect = lower value",0.623 (active)
same,normalized growth,"locus YKR026C, strain gcn3, stronger effect = lower value",0.983
same,normalized growth,"locus YKR091W, strain srl3, stronger effect = lower value",1.01
same,normalized growth,"locus YLL001W, strain dnm1, stronger effect = lower value",0.998
same,normalized growth,"locus YLL026W, stronger effect = lower value",1.01
same,normalized growth,"locus YLL041C, strain sdh2, stronger effect = lower value",1
same,normalized growth,"locus YLR027C, strain aat2, stronger effect = lower value",0.997
same,normalized growth,"locus YLR039C, strain RIC1, stronger effect = lower value",0.717
same,normalized growth,"locus YLR058C, strain SHM2, stronger effect = lower value",0.994
same,normalized growth,"locus YLR102C, strain apc9, stronger effect = lower value",0.985
same,normalized growth,"locus YLR113W, strain HOG1, stronger effect = lower value",0.968
same,normalized growth,"locus YLR221C, strain rsa3, stronger effect = lower value",0.979
same,normalized growth,"locus YLR258W, strain gsy2, stronger effect = lower value",1
same,normalized growth,"locus YLR262C, strain YPT6 (second series), stronger effect = lower value",0.896
same,normalized growth,"locus YLR262C, strain YPT6, stronger effect = lower value",0.709
same,normalized growth,"locus YLR268W, strain sec22, stronger effect = lower value",0.923
same,normalized growth,"locus YLR320W, strain mms22, stronger effect = lower value",0.9
same,normalized growth,"locus YLR330W, strain CHS5, stronger effect = lower value",0.873 (active)
same,normalized growth,"locus YLR342W, strain FKS1 (second series), stronger effect = lower value",0.864
same,normalized growth,"locus YLR342W, strain FKS1, stronger effect = lower value",1.01
same,normalized growth,"locus YLR357W, strain rsc2, stronger effect = lower value",1.03
same,normalized growth,"locus YLR370C, strain arc18, stronger effect = lower value",1.02
same,normalized growth,"locus YLR371W, strain rom2, stronger effect = lower value",0.841 (active)
same,normalized growth,"locus YLR384C, strain iki3, stronger effect = lower value",1
same,normalized growth,"locus YLR418C, strain cdc73, stronger effect = lower value",0.687 (active)
same,normalized growth,"locus YML016C, strain PPZ1, stronger effect = lower value",1.01
same,normalized growth,"locus YML032C, strain rad52, stronger effect = lower value",0.948
same,normalized growth,"locus YML120C, strain ndi1, stronger effect = lower value",1
same,normalized growth,"locus YML124C, strain tub3, stronger effect = lower value",0.985
same,normalized growth,"locus YMR058W, strain fet3, stronger effect = lower value",1.01
same,normalized growth,"locus YMR078C, strain ctf18, stronger effect = lower value",0.974
same,normalized growth,"locus YMR125W, strain sto1, stronger effect = lower value",1.01
same,normalized growth,"locus YMR129W, stronger effect = lower value",1.03
same,normalized growth,"locus YMR205C, strain PFK2, stronger effect = lower value",0.966
same,normalized growth,"locus YMR223W, strain ubp8, stronger effect = lower value",0.901 (active)
same,normalized growth,"locus YMR231W, strain pep5, stronger effect = lower value",0.984
same,normalized growth,"locus YMR307W, strain GAS1, stronger effect = lower value",0.795
same,normalized growth,"locus YNL067W, strain RPL9B, stronger effect = lower value",0.986
same,normalized growth,"locus YNL071W, strain lat1, stronger effect = lower value",0.913 (active)
same,normalized growth,"locus YNL183C, strain NPR1, stronger effect = lower value",0.96
same,normalized growth,"locus YNL209W, strain ssb2, stronger effect = lower value",1.01
same,normalized growth,"locus YNL233W, strain BNI4, stronger effect = lower value",0.874
same,normalized growth,"locus YNL248C, strain rpa49, stronger effect = lower value",0.997
same,normalized growth,"locus YNL250W, strain rad50, stronger effect = lower value",0.956
same,normalized growth,"locus YNL271C, strain bni1, stronger effect = lower value",0.936
same,normalized growth,"locus YNL298W, strain CLA4, stronger effect = lower value",0.924
same,normalized growth,"locus YNL307C, strain MCK1, stronger effect = lower value",0.914
same,normalized growth,"locus YNL322C, strain KRE1 (second series), stronger effect = lower value",1.01
same,normalized growth,"locus YNL322C, strain KRE1, stronger effect = lower value",1
same,normalized growth,"locus YNR049C, strain mso1, stronger effect = lower value",1.01
same,normalized growth,"locus YNR052C, strain pop2, stronger effect = lower value",0.895 (active)
same,normalized growth,"locus YOL006C, strain TOP1, stronger effect = lower value",0.683
same,normalized growth,"locus YOL012C, strain htz1",0.956
same,normalized growth,"locus YOL147C, strain pex11, stronger effect = lower value",0.945
same,normalized growth,"locus YOR001W, strain rrp6, stronger effect = lower value",0.984
same,normalized growth,"locus YOR061W, strain CKA2, stronger effect = lower value",0.967
same,normalized growth,"locus YOR069W, strain VPS5, stronger effect = lower value",0.978
same,normalized growth,"locus YOR070C, strain gyp1, stronger effect = lower value",0.992
same,normalized growth,"locus YOR080W, strain dia2, stronger effect = lower value",1.01
same,normalized growth,"locus YOR083W, strain WHI5, stronger effect = lower value",0.966
same,normalized growth,"locus YOR106W, strain vam3, stronger effect = lower value",0.973
same,normalized growth,"locus YOR136W, strain idh2, stronger effect = lower value",0.959
same,normalized growth,"locus YOR144C, strain elg1, stronger effect = lower value",0.969
same,normalized growth,"locus YOR184W, strain ser1, stronger effect = lower value",0.634 (active)
same,normalized growth,"locus YOR231W, strain MKK1, stronger effect = lower value",0.993
same,normalized growth,"locus YOR265W, strain rbl2, stronger effect = lower value",1.01
same,normalized growth,"locus YOR270C, strain vph1, stronger effect = lower value",0.844
same,normalized growth,"locus YOR290C, strain snf2, stronger effect = lower value",0.972
same,normalized growth,"locus YOR316C, strain cot1, stronger effect = lower value",0.983
same,normalized growth,"locus YPL051W, strain arl3, stronger effect = lower value",0.886 (active)
same,normalized growth,"locus YPL055C, strain LGE1, stronger effect = lower value",0.938
same,normalized growth,"locus YPL078C, strain atp4, stronger effect = lower value",0.991
same,normalized growth,"locus YPL106C, strain sse1, stronger effect = lower value",1.01
same,normalized growth,"locus YPL240C, strain hsp82, stronger effect = lower value",1.02
same,normalized growth,"locus YPL256C, strain CLN2, stronger effect = lower value",0.957
same,normalized growth,"locus YPR119W, strain clb2, stronger effect = lower value",0.978
same,normalized growth,"locus YPR141C, strain kar3, stronger effect = lower value",0.973
same,normalized growth,"locus YPR163C, strain tif3, stronger effect = lower value",0.97
same,normalized growth,"locus YPR167C, strain met16, stronger effect = lower value",0.995
same,normalized growth,"strain wtn01, stronger effect = lower value",0.898 (active)

# From PubChem BioAssay AID1159580 (chemical genetic matrix, 2015)
